PubChem BioAssay AID1851 (National Center for Advancing Translational Sciences (NCATS), 2009)
In all, about 16,000 compounds went through this assay and about 5,100 (32%) were called active. Another 25% or so got no clear call; they are omitted. The list shows a part of the results. Unmarked numbers belong to inactive results. Calls follow the shape of the dose curve; as a rule, active = well fitted curve in the direction sought with a large enough effect; inconclusive = small, poorly fitted or top-dose-only effect, or effect the other way; inactive = no such curve, though single readings can be large or run the other way.

Target: Cytochrome P450 3A4 (Homo sapiens) (UniProt P08684)
Sequence (P08684 whole entry, looked up): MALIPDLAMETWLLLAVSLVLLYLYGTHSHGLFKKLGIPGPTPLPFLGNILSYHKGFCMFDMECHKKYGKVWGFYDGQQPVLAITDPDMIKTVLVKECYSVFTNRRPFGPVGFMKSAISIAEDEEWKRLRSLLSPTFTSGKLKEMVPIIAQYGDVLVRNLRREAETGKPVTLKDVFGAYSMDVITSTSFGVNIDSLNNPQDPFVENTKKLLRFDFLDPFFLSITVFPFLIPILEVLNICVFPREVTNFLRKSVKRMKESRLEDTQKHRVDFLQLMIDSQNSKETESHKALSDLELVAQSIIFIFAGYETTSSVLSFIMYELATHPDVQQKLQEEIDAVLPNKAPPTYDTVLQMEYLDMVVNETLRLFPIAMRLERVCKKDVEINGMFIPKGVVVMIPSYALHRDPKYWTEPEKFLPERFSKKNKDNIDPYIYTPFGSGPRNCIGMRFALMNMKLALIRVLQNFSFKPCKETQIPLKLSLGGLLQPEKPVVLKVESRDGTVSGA
Experiment: Cytochrome panel assay with activity outcomes
Conditions: recombinant CYP, pro-luciferin dealkylation, luminescence, p450-cyp3a4; series mostly up to 57.1 µM; activity, negative = inhibition: at the top concentration
% is scaled to controls: 0 for no effect and ±100 for the full control effect.

Structure (SMILES) | activity, negative = inhibition | AC50
Cc1ccc(/C=N/n2c(-c3cccs3)n[nH]c2=S)cc1 |  | 11.2 µM (active)
C[C@@H](/C=C\c1cccc(Oc2ccc(F)cc2)c1)N(O)C(N)=O |  | 1 µM (active)
COCCN1CN=C(Nc2nc3ccccc3s2)NC1 | -29.2% | 
O=C(N/N=C/c1ccccn1)c1ccco1 | -7.11% | 
Cc1nn(Cc2ccc(Cl)cc2Cl)c(C)c1NC(=O)c1sc2ccccc2c1Cl |  | 7.08 µM (active)
COc1ccc(NC(=O)CSc2nc(-c3ccc(C)cc3)cc(C(F)(F)F)c2C#N)cc1 | 0.258% [at 2.29 µM] | 
COc1ccc(-c2coc3cc4oc(=O)cc(C)c4cc23)cc1F | -6.07% | 
CCOC(=O)COc1cc(OCC(=O)OCC)c2c(=O)cc(-c3ccccc3)oc2c1 |  | 20 µM (active)
CC#CCOC(=O)c1c(C)nc2sc3c(c2c1N)CC[C@@H](O)C3 |  | 3.16 µM (active)
O=C1COC(c2ccccc2O)=NN1CCCN1CCCC1 | -10.8% [at 11.4 µM] | 
COCCN(C(=O)Nc1ccc(OC)cc1OC)C1CCN(C(C)=O)CC1 | -11.9% | 
CCOc1cc2[nH]c(=O)n(CCC(=O)NCc3ccc(OC)cc3)c(=O)c2cc1OCC |  | 3.55 µM (active)
Cc1cccc(N2CCN(C(=O)CSCc3c(C)noc3C)CC2)c1C |  | 3.98 µM (active)
N[C@](CC1c2ccccc2Oc2ccccc21)(C(=O)O)[C@@H]1C[C@@H]1C(=O)O | -17.2% | 
COC(=O)c1sccc1NC(=O)c1cc(-c2ccc(C)cc2C)nc2ccccc12 |  | 7.08 µM (active)
COc1ccc(O[C@H]2C=C[C@@H](c3ccccc3)O[C@H]2CO/N=C2/[C@H]3O[C@@H]3[C@@H](O)[C@H]3[C@H]2CCn2c(=O)n(-c4ccccc4)c(=O)n23)cc1 |  | 3.16 µM (active)
COc1ccc2[nH]c(=O)c(CN(CCc3ccccc3)C(C)=O)cc2c1 |  | 17.8 µM (active)
O=C(CN1CCN(C2CCCCC2)CC1)NCCC1=CCCCC1 | -10.2% | 
O=C(OCC#CCSc1nnc(-c2cccc3ccccc23)o1)c1ccco1 |  | 7.94 µM (active)
NC(=O)c1cccc(N)c1 | -23.9% | 
COC(=O)c1cc(NC(=O)/C=C/c2ccc3c(c2)OCO3)cc(C(=O)OC)c1 |  | 0.794 µM (active)
CC(C)c1ccc(-c2nnn(CCC(=O)O)n2)cc1 | -9.35% | 
COc1ccc(N2CCC(CNC(=O)Nc3ccc(OC)cc3OC)C2)cc1 (configuration not stated) |  | 7.08 µM (active)

Structure (SMILES) | activity, negative = inhibition | AC50
CCOC(=O)c1cc2sc(C)cc2n1CC(=O)N1CCN(C(=O)c2ccco2)CC1 |  | 14.1 µM (active)
Cc1c(NCc2cc(Cl)ccc2O)c(=O)n(-c2ccccc2)n1C |  | 14.1 µM (active)
O=c1c(CCc2ccccc2)nc2cncnc2n1Cc1ccccc1Cl |  | 15.8 µM (active)
CSc1nc(N)nc(SCC(=O)Nc2ccc(Cl)cc2)c1C#N | 6.12% | 
Cc1ccc(N=C/C(C(=O)C(F)(F)F)=C(\O)c2cccs2)cc1 |  | 12.6 µM (active)
CC(C)(C)N(NC(=O)Nc1ccccc1)C(=O)c1ccccc1Cl |  | 14.1 µM (active)
Cc1ccc(S(=O)(=O)N2CCN(S(C)(=O)=O)C2)cc1 | -0.447% [at 11.4 µM] | 
O=C(CCc1nc(-c2ccccc2)no1)NCCc1ccccc1 | -16.7% | 
NC(=O)[C@H]1CC2(CC(c3cccc(NC(=O)c4ccccc4)c3)=NO2)CN1C(=O)[C@H]1CCC(=O)N1 (some centres not stated) | 10.5% | 
COc1ccc(-n2c(C)n[nH]c2=O)cc1 | 28.8% | 
Cc1cccc(C(=O)NC2CCN(C(=S)NCc3ccco3)CC2)c1 |  | 5.62 µM (active)
CS(=O)(=O)Nc1cccc(-c2nccc(-n3ccnc3)n2)c1 |  | 1.58 µM (active)
COc1ccc(C(=O)NNC(=O)CSc2nnc(COc3ccc4ccccc4c3)n2C)cc1 |  | 0.501 µM (active)
CCOC(=O)c1c(C)c(C(=O)N2CCCCCC2)c(C)n1C |  | 7.94 µM (active)
Cc1noc(NS(=O)(=O)c2ccc(N/C=C/C(=O)c3ccc4c(c3)OCO4)cc2)c1C |  | 11.2 µM (active)
Nc1nc(Cl)cc(NCCO)n1 | -4.92% [at 11.4 µM] | 
CN1CCc2c(c3ccccc3n2C)C1 | -1.84% | 
CCN(Cc1cc(Cl)cc(C)c1O)Cc1c(O)ccc2ccccc12 | -15.9% [at 11.4 µM] | 
CN1CC(c2ccccn2)C2(SC(=S)N(Cc3ccccc3)C2=O)C12C(=O)Nc1ccccc12 (configuration not stated) |  | 4.47 µM (active)
COc1ccc([N+](=O)[O-])cc1N(CC(O)CN(CC(C)C)CC(C)C)S(=O)(=O)c1ccccc1 (configuration not stated) |  | 1.12 µM (active)
Cc1cccc(C(=O)NC2CCN(C(=O)N3CCOCC3)CC2)c1 | -3.42% | 
COc1ccccc1NC(=O)Cn1nnc(-c2ccccc2NC(=O)c2cc3ccccc3oc2=O)n1 |  | 3.55 µM (active)
O=c1ncn(-c2ccccc2F)c2ncccc12 | 14.6% [at 2.29 µM] | 

Structure (SMILES) | activity, negative = inhibition | AC50
COc1ccccc1-c1nc(N(C)Cc2ccco2)c2ccccc2n1 |  | 7.94 µM (active)
CCSc1nnc(NC(=O)COc2ccc3ccccc3c2)s1 | -4.8% [at 2.29 µM] | 
CC(C)CCN1C(=O)c2ccc(-c3nc4ccccc4c(=O)o3)cc2C1=O | -5.78% [at 11.4 µM] | 
CN(Cc1cc(Cl)cc(Cl)c1O)Cc1c(O)ccc2ccccc12 | -29.5% [at 11.4 µM] | 
OCCNc1ncnc2c1ncn2[C@@H]1O[C@@H](CO)[C@H](O)[C@@H]1O | -9.88% [at 11.4 µM] | 
Cc1cc(C(=O)OCC(=O)NCCCN2CCCC2=O)c2ccccc2n1 | -5.65% [at 2.29 µM] | 
N#CCSc1nc2cc(C(=O)N3CCCC3)ccc2c(=O)n1Cc1ccccc1 |  | 12.6 µM (active)
Cc1c(C(=O)N2CCCCCC2)nnn1-c1nonc1N |  | 11.2 µM (active)
Cc1ccc2c(c1)N(CC(=O)NC1CCC(C)CC1)C(=O)CO2 (configuration not stated) |  | 7.08 µM (active)
NCCCCN | 6.31% | 
Cn1c(=O)c2nc(-c3ccccc3)oc2c2ccccc21 |  | 12.6 µM (active)
COc1ccc(NC(=O)C2CCN(C(=O)c3cccs3)CC2)c(OC)c1 |  | 28.2 µM (active)
CCOC(=O)/C(C(N)=NCCCO)=C(/O)c1ccccc1 | -10.3% | 
O=C(c1ccccc1)N1CCSC1=S | -18.4% | 
CCC/C=C(\CCC)C(NC(=O)C(C)(C)C)c1ccc(C(=O)OC)cc1 (configuration not stated) |  | 10 µM (active)
CCC/C=C(\CCC)C(NC(=O)c1ccccc1)c1ccccc1 (configuration not stated) |  | 10 µM (active)
COCCn1nc2cc(C(=O)NCc3cc(C(F)(F)F)cc(C(F)(F)F)c3)ccc2c1OC | 10.6% [at 2.29 µM] | 
CC(=O)c1c(O)cc(=O)n(-c2ccccc2)c1-c1cccc2ccccc12 | 5.76% | 
COc1ccc(C(=O)NCC(c2ccc(F)cc2)N2CCOCC2)cc1S(=O)(=O)N1CCCC1 (configuration not stated) | 3.78% | 
CCOC(=O)CSC1=NC(=O)/C(=C\c2ccc(Cl)cc2)S1 | 11.4% | 
Cn1c(=O)c2c(ncn2CN2CCN(Cn3cnc4c3c(=O)n(C)c(=O)n4C)CC2)n(C)c1=O | 3.42% [at 11.4 µM] | 
